Source: PubChem (NMMLSC)
FPR binder: human FPR ligand, with FPRL1 counter-screen. P21462. FPR-expressing cells, fluorescent ligand binding, flow cytometry. inhibition, % (concentration not given with the values). hit rate 0.74% among 24,000. AID 440
VLA-4 antagonist: blocks LDV-FITC ligand binding to Mn2+-activated human VLA-4 integrin; Jurkat cells, LDV-FITC binding with Mn2+, flow cytometry; 100% = Mn2+-driven binding gain fully reversed; inhibition, % at 10 µM (by protocol); hit rate 0.2% among 24,000;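 active = inhibition above 50%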
Autofluor Jurkat: counter-screen for VLA-4 integrin: compound autofluorescence in Jurkat cells. flow cytometry; stronger effect = higher value; 1 = vehicle-only cell background. fluorescence ratio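 (tested at 10 µM compound in the well)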. hit rate 0.61% among 24,000;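 active = fluorescence ratio above 2.44, which is 1 plus 3 SD of all ratios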;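 note: green fluorescence of cells measured with 488 nm excitation and 530 nm emission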
VLA-4 allo ag: allosterically activates the human VLA-4 integrin | Jurkat cells, LDV-FITC binding, flow cytometry | activation, % at 10 µM (by protocol) | 24,000 tested, under 10 active | P13612;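 active = fluorescent ligand binding to cells raised by more than 40% of the manganese-induced maximum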
26S disassembly: blocks ATP-dependent breakdown of the yeast 26S proteasome; anti-FLAG beads, GFP-proteasome disassembly, flow cytometry; inhibition of disassembly, % (test concentration not listed); hit rate 0.2% among 24,000; AID 751;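 active = inhibition of disassembly above about 33%, limit read from the data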;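 note: higher percent means more bead fluorescence retained so stronger block of disassembly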
FPRL1 binder: ligands of human FPRL1, also counter-screen for FPR ligands. FPRL1-expressing cells, fluorescent ligand binding inhibition, flow cytometry. inhibition, % (concentration not given with the values). hit rate 0.3% among 24,000
Numbers stand for hits; . = inactive. Rows were chosen to be rich in hits. Some 1.9% of all compounds tested hit in one or more screens of this group. Cut-off read from the data, not from the text of the source, unless noted: active = inhibition above about 30%; inconclusive = no clear call, values can overlap the other calls; inactive = below that.

SMILES	FPR binder	VLA-4 antagonist	Autofluor Jurkat	VLA-4 allo ag	26S disassembly	FPRL1 binder
CCOC(=O)N1CCC(NC(=O)CSc2cc(=O)n(C)c3ccc(Cl)cc23)CC1	.	.	.	.	.	.
CCOC(=O)C1CCN(CC(O)COc2ccc(C(C)=O)cc2)CC1 (stereo not given)	34.6	.	.	.	.	.
CC(C)(C)OC(=O)N1CCN(c2ccc(NC(=O)c3cc4ccccc4oc3=O)cc2)CC1	.	.	.	.	.	.
COc1ccc(NC(=O)CCc2nc(-c3ccccc3F)no2)cc1	.	.	.	.	.	.
CCOC(=O)C1CCN(Cc2ccc(C(=O)OC)cc2)CC1	47.8	.	.	.	.	55.1
CCOC(=O)N1CCC(n2c(=S)[nH]c3cc(OC)c(OC)cc3c2=O)CC1	.	.	.	.	.	.
